The values below come from the OligoGym collection.
Also: reference of the scale not given here.

For the first experiment, the target named is MRPL30. The experiment is described as follows: pooled miR-30 sensor sort-seq; sequence = guide strand. Conditions: shRNA.
Regarding TTAAATAAAAACAATTTGCATT, the sensor-assay potency score (higher = more potent) was -0.896. With TTTGTCACAGTCTGTAGTCTGC, the sensor-assay potency score (higher = more potent) was -0.242.

Take TAGACATGTTCTCCTCTGCTGG: the sensor-assay potency score (higher = more potent) is -0.684. For TATTCTTGTGAACTTGAGGGGT, the sensor-assay potency score (higher = more potent) was 0.0626.

TTCAATTTTGCATTCACTGAAG came in with a sensor-assay potency score (higher = more potent) of -0.704.

The sequence TTTGTGACGAATCCAATCTGTA displayed a sensor-assay potency score (higher = more potent) of -0.546. Turning to ATTCTTGTGAACTTGAGGGGTA, the sensor-assay potency score (higher = more potent) is -0.0278. On the same count and under the same terms, for TTTTTCTAATCCAAGCATCTTT the value was -0.539; for TATTCTGGTAACAATATGCAGT, -0.632; for TCACAGTCTGTAGTCTGCCTGG, -0.534.

In the next experiment the target is MRPS18C. The description is as above. Conditions: shRNA.
With TTGAGCTCTCTTAATTGCTTTT, the sensor-assay potency score (higher = more potent) was -1.05.

As to TTTGAGCTCTCTTAATTGCTTT, the sensor-assay potency score (higher = more potent) was -0.321. The same measure, in the same setting: for TAGGGTCCTTGAGATATGCAGG the value was -0.899; for TACCTGTTGTGAACAACCTCTT, 0.47; for TGTGATTTCTTTCTGTTTCTTC, 0.701.

Turning to ATTTCTTTCTGTTTCTTCCCAC, the sensor-assay potency score (higher = more potent) is 0.584. On the same count and under the same terms, in the case of TTGTGAACAACCTCTTCTCCAA it was -0.0976; in that of TTTCTTCCCACAAAGACCTGTA, 0.204. The same measure, in the same setting: in the case of TTTCTTTCTGTTTCTTCCCACA it was -1.1; in that of TGCTTTTGTGATTTCTTTCTGT, 0.125.

With TACCAAGTGTGTCAACTTCTTC, the sensor-assay potency score (higher = more potent) was -0.886.

In turn, ATACCTGTTGTGAACAACCTCT yielded a sensor-assay potency score (higher = more potent) of -0.0858.
